Source: PubChem (National Center for Advancing Translational Sciences (NCATS))
A selection: hits, their analogues and other compounds. The true share with any hit is near 2.4%.
D2 ag-1: D2 dopamine receptor (human) agonism; AID 485358; HEK293 T-REx D2 cells, calcium flux agonist mode; activation, % at 2 µM; 340,000 tested, 0.53% active;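 active = activation over 3 SD above normal in the single-dose calcium agonist read, cut at about 30% in these data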; note: 0% is about no effect
Target sequence (P14416 whole entry, looked up): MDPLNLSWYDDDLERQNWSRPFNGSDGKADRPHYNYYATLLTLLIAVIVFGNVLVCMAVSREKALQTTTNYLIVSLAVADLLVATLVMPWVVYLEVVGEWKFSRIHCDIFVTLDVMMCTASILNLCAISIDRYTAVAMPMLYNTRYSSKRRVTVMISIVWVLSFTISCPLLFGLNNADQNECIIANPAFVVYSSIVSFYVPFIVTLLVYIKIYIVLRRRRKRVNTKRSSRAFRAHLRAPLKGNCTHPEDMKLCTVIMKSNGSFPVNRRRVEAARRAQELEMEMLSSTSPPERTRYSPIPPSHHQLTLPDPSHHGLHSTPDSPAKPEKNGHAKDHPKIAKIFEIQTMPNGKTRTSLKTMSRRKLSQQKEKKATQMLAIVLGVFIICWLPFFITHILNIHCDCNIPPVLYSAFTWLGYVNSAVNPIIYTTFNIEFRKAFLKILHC
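Agonism scored from kinetic calcium signal (1 read/sec, 180 s) following compound pin transfer, after a 10 s baseline. Cells: HEK293 Trex line expressing inducible D2 receptor coupled to calcium, dye-loaded after overnight culture at 30 C.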
D2 antagonist: antagonizes the human D2 dopamine receptor. HEK293 TREx D2 cells, calcium flux, dopamine EC80. inhibition, % at 10 µM. 340,000 tested, 2% active; in the data active = inhibition above about 30%; inactive = below that, where a call was filed; note: 0% is about no effect
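In this primary screen, negative modulation is detected by tracking calcium flux after an EC80 dopamine challenge in inducible HEK293 T-REx D2 cells preexposed to test compound for 180 s.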
D2 ag-2: activates the human D2 dopamine receptor. 360,000 tested, 0.084% active. activation, % (no concentration beside the values). AID 624465. P14416. DiscoveRx PathHunter D2 beta-arrestin, luminescence, 90 min; 100% = 57 uM dopamine signal; in the data active = activation above about 40%
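Agonist mode: compounds alone added to overnight-plated D2 PathHunter cells for 90 min at 37 C, with 57 uM final dopamine (EC100) defining full response. Beta-arrestin recruitment detected by chemiluminescent reagent, read after 1 h at ambient temperature.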
D2 PAM-1: D2 dopamine receptor (human) potentiation. P14416. HEK293 T-REx D2, calcium flux, EC20 dopamine potentiation. potentiation, % at 10 µM. 340,000 tested, 0.34% active. AID 485347;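 active = potentiation over 3 SD above the plate norm, cut at about 30% in these data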; note: 0% is about no effect
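Tetracycline-induced HEK293 T-REx cells force-coupled to calcium signalling expressed D2; compounds were pin-added after a 10 s baseline, read kinetically 180 s, then an EC20 dopamine challenge followed with a further 180 s calcium read.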
D2 PAM-2: human D2 receptor positive allosteric modulation. P14416. DiscoveRx D2 beta-arrestin cells, luminescence, 90 min; 100% = 57 uM dopamine signal. potentiation, % (test concentration not listed). 360,000 tested, 0.23% active; in the data active = potentiation above about 50%
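D2 cells co-treated with compound plus 50 nM dopamine (EC20) for 90 min at 37 deg C to detect potentiation. Beta-arrestin recruitment was read as enzyme-fragment luminescence after 1 h at ambient temperature. Full response was set by 57 uM dopamine.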
* = called active by the depositor; u = inconclusive; x = no result given; ! = not active in a repeat.

SMILES	D2 ag-1	D2 antagonist	D2 ag-2	D2 PAM-1	D2 PAM-2
CCN(CC)C(CNS(=O)(=O)c1ccc(Cl)cc1)c1ccccc1 (stereo unspecified)	-1	39*	-10	1	-8
CCc1nnc(NC(=O)c2ccc(S(=O)(=O)N3CCCC3)cc2)s1	0	-24	-2	-1	-6
CCOC(=O)CSc1nc2sc3c(c2c(=O)[nH]1)CCCC3	0	6	1	0	-7
Cc1cc(C(=O)CN2C(=O)C(=O)N(C3CCCC3)C2=O)c(C)n1CCc1ccccc1	8	-13	0	20	10
Cc1csc(=O)n1CCC(=O)OC(C)C(=O)Nc1ccc(N2CCOCC2)cc1 (stereo unspecified)	-1	-4	7	-5	-1
C=CCNC(=S)NNC(=O)CC12CC3CC(CC(C3)C1)C2	0	34*	-3	-5	-6
CCCCCc1cc(=O)oc2c(C(CCN3CCN(c4ccccc4)CC3)c3ccc4c(c3)OCO4)c(OC)cc(OC)c12 (stereo unspecified)	17	50*	14	-9	2
C/C=C/C(=O)OCC(=O)Nc1cccc(Br)c1	4	-5	8	-1	-2
CN(C)CCCNC(=S)/N=c1\sccn1Cc1ccccc1Cl	0	90*	-2	-40	-11
COc1cccc(C2=NOC(C(=O)Nc3ccc4c(c3)OCO4)C2)c1OC (stereo unspecified)	0	60*	1	-25	-16
CCc1c(C)sc2c1CCN(Cc1ccc(F)cc1)C2c1ccccc1 (stereo unspecified)	-1	x	x	3	x
COC(=O)c1ccc(NC(C)C(=O)OC)c([N+](=O)[O-])c1 (stereo unspecified)	-1	43*	1	-10	3
COc1ccccc1C1C(C(C)=O)=C(C)N=c2s/c(=C\c3cc(OC)c(OC)c(OC)c3)c(=O)n21 (stereo unspecified)	1	3	2	32*	16
CCOC(=O)N1CCC(NC(=O)CS(=O)(=O)Cc2nc(-c3cccc(OC)c3)oc2C)CC1	0	24	0	97*	-6
CC(C)(C)c1ccc(S(=O)(=O)c2cn(CC(=O)Nc3ccccc3)c3ccccc3c2=O)cc1	1	x	x	-12	x
COc1cccc(S(=O)(=O)Nc2cccc(C(=O)N3CCOCC3)c2)c1	0	36*	-4	1	-17
COc1cccc(N2CCN(c3ncnc4c3[nH]c3ccc(F)cc34)CC2C)c1 (stereo unspecified)	3	-1	10	-2	52*
O=C(NC1CC(=O)N(c2ccccc2)C1)c1cccs1 (stereo unspecified)	1	x	x	2	x
CC(NC(=O)c1cccs1)C(c1cccs1)N1CCN(c2ccccc2)CC1 (stereo unspecified)	0	7	0	55*	-4
CC(=O)N1CCc2cc(S(=O)(=O)NC(C(=O)Nc3ccc(C)cc3C)C(C)C)ccc21 (stereo unspecified)	-1	x	x	-5	x
Cc1ccc(Nc2ccccc2)cc1	0	40*	-2	2	-14
COc1cccc(-c2nc(NC(C)C)c3ccccc3n2)c1O	12	32*	0	10	12
COc1ccccc1-n1c(SCC(=O)Nc2nnc(C)s2)nc2c(c1=O)SCC2	1	6	1	31*	0
COc1ccccc1N1CCN(C2CCCN(Cc3ccccc3OCCO)C2)CC1 (stereo unspecified)	0	-3	6	-13	-19
COc1ccc(C(C)(C)C)cc1NC(=O)c1c(C)noc1C	0	-1	2	2	-4
SMILES	D2 ag-1	D2 antagonist	D2 ag-2	D2 PAM-1	D2 PAM-2
CCc1c(C(C)S(=O)(=O)c2ccccc2)[nH]c(=O)n1CC (stereo unspecified)	0	35*	-3	-17	0
Cc1ccc(S(=O)(=O)c2cnc(SC(C)C(=O)Nc3ccccc3)[nH]c2=O)cc1 (stereo unspecified)	0	x	x	-4	x
O=C(Cc1cccs1)Nc1ccc(NC(=O)c2ccco2)cc1	0	31*	2	-11	1
CCOC(=O)c1sc(NC(=O)c2c(-c3ccccc3)c(-c3ccccc3)nn(C)c2=O)nc1C	x	x	x	4	x
Brc1ccc(-c2cn3c(n2)CCc2ccc4cccnc4c2-3)cc1	-1	-6	3	32*	-12
COc1ccc(-c2cc(C(=O)Nc3ccc4c(c3)OCO4)no2)cc1	0	14	-7	31*!	-12
CS(=O)(=O)N1CCc2cc(C(=O)O)ccc21	-1	0	-1	31*	1
CN(CCNC(=O)c1cn(C)c2ccc(S(=O)(=O)N(C)C)cc2c1=O)CCc1ccccc1	16	45*	-1	-24	-11
Cc1ccc(-c2cc(C(=O)O)c3cc(Br)ccc3n2)s1	-1	31*!	-2	-10	22
COC(=O)CS(=O)(=O)c1ccsc1C(=O)Nc1ccc(F)cc1	0	38*	3	7	-8
CCC(=O)NC1=C(NC(C)c2ccccc2)C(=O)c2ccccc2C1=O (stereo unspecified)	0	-15	6	3	u
CCN(C(=O)CSc1nc2ccccc2c2nc(CCn3c(C)nc4ccccc43)nn12)c1cccc(C)c1	0	x	x	5	x
CC(=O)NCCCC(=O)NNC1CC(=O)N(c2cccc(Cl)c2)C1=O (stereo unspecified)	0	37*	-4	0	-5
O=C(NCCS(=O)(=O)N1CCN(c2ccccc2F)CC1)c1ccco1	-1	-3	-1	-3	10
COc1ccc(Cl)cc1NC(=O)CN(C)C(=O)CCNC(=O)c1ccccc1OC	0	31*	-2	-10	-22
COc1ccc(CCNC(=O)CS(=O)Cc2nc(-c3ccc(C)cc3)oc2C)c(OC)c1 (stereo unspecified)	x	x	x	-12	x
O=C(Nc1ccnn1C1CCN(Cc2ccccc2OCCO)CC1)c1cccc(F)c1	1	40*	0	-13	-33
COc1cc2c(cc1OC)C(COc1ccc(F)cc1)N(C(=O)c1ccc(S(=O)(=O)N3CCCC3)cc1)CC2 (stereo unspecified)	0	x	x	-2	x
CCOC(=O)c1cc2c(=O)n3ccccc3nc2n(CCCOC)c1=NC(=O)c1cc2ccccc2o1	-1	x	x	6	x
CC(C)C[C@H](NC(=O)N1CCN(c2ccccc2)CC1)C(=O)O	x	x	2	x	0
N/C(=N\OS(=O)(=O)c1ccc2ccccc2c1)c1ccncc1	-1	-12	41*	10	151*
Cc1nc(/N=C(\N)NC(=O)N2c3ccccc3Sc3ccccc32)nc2ccccc12	0	-10	6	-3	55*
Cc1cc(OCCN2CCCCCC2)ccc1[N+](=O)[O-]	0	34*	-5	-12	-10
COC(=O)c1cc2occc2n1Cc1ccc(Cl)cc1	-1	0	-1	-7	-9
CCOc1ccc(CCNC(=O)c2sc3nc4n(c(=O)c3c2C)CCCC4)cc1	-1	x	x	1	x
CC(=O)N1c2ccc(S(=O)(=O)N(C)C3CCCCC3)cc2CC1C (stereo unspecified)	0	-7	-2	30*	-11
O=C(CSc1nnc(-c2ccccc2)c(-c2ccccc2)n1)Nc1ccccc1Cl	x	x	x	7	x
